Assay results taken from publication PMC7862700, “An all-to-all approach to the identification of sequence-specific readers for epigenetic DNA modifications on cytosine”.

Assays:
Experiment in all cases: DAPPL (digital affinity profiling via proximity ligation, sequencing); 10 mM Tris-HCl pH 7.5, 50 mM NaCl, 1 mM DTT, 4% glycerol, room temperature, 30 min; GST-TFs on glutathione beads, 16-mer random dsDNA library, 0.1% formaldehyde crosslink after washing; high values mean tight binding
[1] = biological target: T1, FEV (Homo sapiens, UniProt Q99581 1-238); conditions: protein: recombinant; tags: N-terminal GST; dsDNA, one strand shown
T1 sequence: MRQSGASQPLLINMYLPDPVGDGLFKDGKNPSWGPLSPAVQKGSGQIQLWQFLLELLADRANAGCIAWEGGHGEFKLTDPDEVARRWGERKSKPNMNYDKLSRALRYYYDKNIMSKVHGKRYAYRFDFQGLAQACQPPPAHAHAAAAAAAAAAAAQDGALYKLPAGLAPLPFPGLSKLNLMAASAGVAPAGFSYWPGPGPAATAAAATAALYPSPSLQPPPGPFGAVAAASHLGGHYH
Summary of the method: (§1)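 Human transcription factors were made in yeast as GST fusions, captured on glutathione beads and barcoded with DNA. With a tag-only sample included, the pool was incubated with 200 nmole of a random double-stranded 16-mer DNA library in Tris/NaCl/DTT/glycerol buffer at room temperature for 30 min, then crosslinked with 0.1% formaldehyde after washing, ligated by proximity, amplified and sequenced. For binding signal, each hexamer's read frequency for a factor is divided by its frequency for the tag-only sample.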

[2] = biological target: ETV5 (Homo sapiens, UniProt P41161 1-510); conditions: protein: recombinant; tags: N-terminal GST; dsDNA, one strand shown
Summary of the method: as §1

[3] = biological target: HSF1 (Homo sapiens, UniProt Q00613 1-529); conditions: protein: recombinant; tags: N-terminal GST; chain copies: 3; dsDNA, one strand shown
Summary of the method: as §1

[4] = biological target: T2, SPIC (Homo sapiens, UniProt Q8N5J4 1-248); conditions: protein: recombinant; tags: N-terminal GST; dsDNA, one strand shown
T2 sequence: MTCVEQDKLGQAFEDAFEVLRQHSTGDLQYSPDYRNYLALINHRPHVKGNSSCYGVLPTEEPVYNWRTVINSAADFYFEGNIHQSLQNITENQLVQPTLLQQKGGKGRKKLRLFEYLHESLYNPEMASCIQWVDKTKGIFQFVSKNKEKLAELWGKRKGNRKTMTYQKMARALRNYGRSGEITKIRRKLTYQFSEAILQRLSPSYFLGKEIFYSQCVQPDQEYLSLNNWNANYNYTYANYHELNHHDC
Summary of the method: as §1

[5] = biological target: ELF4 (Homo sapiens, UniProt Q99607 1-663); conditions: protein: recombinant; tags: N-terminal GST; dsDNA, one strand shown
Summary of the method: as §1

[6] = biological target: T3, ELK4 (Homo sapiens, UniProt P28324-2 1-405); conditions: protein: recombinant; tags: N-terminal GST; dsDNA, one strand shown
T3 sequence: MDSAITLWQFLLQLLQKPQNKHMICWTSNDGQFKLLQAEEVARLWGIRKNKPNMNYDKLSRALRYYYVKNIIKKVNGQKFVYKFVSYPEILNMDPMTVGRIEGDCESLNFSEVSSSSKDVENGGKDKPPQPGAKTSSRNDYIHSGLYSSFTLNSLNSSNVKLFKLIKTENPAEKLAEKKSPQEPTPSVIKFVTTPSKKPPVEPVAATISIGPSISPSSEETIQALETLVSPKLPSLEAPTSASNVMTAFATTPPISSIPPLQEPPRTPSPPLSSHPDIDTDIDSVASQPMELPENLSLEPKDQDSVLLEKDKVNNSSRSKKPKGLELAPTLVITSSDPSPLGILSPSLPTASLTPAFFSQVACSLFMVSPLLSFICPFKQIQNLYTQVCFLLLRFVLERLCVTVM
Summary of the method: as §1

[7] = biological target: T4, ETV2 (Homo sapiens, UniProt O00321 1-342); conditions: protein: recombinant; tags: N-terminal GST; dsDNA, one strand shown
T4 sequence: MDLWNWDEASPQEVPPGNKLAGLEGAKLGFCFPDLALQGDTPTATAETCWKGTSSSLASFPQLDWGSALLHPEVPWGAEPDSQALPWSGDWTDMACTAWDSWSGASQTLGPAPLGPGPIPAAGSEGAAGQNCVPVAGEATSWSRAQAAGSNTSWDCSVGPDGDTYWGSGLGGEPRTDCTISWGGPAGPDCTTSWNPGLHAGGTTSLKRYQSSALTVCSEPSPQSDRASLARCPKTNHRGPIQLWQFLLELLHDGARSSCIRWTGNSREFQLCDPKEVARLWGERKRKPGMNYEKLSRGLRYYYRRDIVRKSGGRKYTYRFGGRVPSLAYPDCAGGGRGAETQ
Summary of the method: as §1

[8] = biological target: T5, ELF3 (Homo sapiens, UniProt P78545 1-371); conditions: protein: recombinant; tags: N-terminal GST; dsDNA, one strand shown
T5 sequence: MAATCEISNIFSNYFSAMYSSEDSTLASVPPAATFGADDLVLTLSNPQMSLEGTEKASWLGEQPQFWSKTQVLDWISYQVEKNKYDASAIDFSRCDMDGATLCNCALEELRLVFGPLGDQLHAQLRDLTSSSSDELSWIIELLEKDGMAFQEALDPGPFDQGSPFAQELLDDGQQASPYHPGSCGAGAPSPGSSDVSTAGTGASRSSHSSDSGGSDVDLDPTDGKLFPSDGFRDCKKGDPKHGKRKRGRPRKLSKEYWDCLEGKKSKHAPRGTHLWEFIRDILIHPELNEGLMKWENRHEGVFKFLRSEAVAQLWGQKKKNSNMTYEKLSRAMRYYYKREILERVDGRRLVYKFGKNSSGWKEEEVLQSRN
Summary of the method: as §1

[9] = biological target: CRX (Homo sapiens, UniProt O43186 1-299); conditions: protein: recombinant; tags: N-terminal GST; dsDNA, one strand shown
Summary of the method: as §1

[10] = biological target: ETV1 (Homo sapiens, UniProt P50549 1-477); conditions: protein: recombinant; tags: N-terminal GST; dsDNA, one strand shown
Summary of the method: as §1

[11] = biological target: T6, ERF (Homo sapiens, UniProt P50548 1-548); conditions: protein: recombinant; tags: N-terminal GST; dsDNA, one strand shown
T6 sequence: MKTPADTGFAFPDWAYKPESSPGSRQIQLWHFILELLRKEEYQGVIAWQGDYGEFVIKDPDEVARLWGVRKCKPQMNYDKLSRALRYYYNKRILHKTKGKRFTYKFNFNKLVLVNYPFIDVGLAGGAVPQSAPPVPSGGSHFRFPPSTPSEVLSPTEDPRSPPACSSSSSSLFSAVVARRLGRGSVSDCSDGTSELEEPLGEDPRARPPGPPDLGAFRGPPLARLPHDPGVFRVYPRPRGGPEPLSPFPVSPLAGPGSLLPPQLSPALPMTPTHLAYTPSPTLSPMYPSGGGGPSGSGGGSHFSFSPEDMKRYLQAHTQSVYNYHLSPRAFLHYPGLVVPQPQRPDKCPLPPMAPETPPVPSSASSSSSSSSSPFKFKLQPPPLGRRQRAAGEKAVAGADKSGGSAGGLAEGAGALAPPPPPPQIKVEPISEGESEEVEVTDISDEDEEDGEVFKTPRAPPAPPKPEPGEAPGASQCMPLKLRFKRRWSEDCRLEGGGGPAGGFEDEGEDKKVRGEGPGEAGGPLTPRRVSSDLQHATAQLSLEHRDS
Summary of the method: as §1

[12] = biological target: T7, ETV3L (Homo sapiens, UniProt Q6ZN32 1-361); conditions: protein: recombinant; tags: N-terminal GST; dsDNA, one strand shown
T7 sequence: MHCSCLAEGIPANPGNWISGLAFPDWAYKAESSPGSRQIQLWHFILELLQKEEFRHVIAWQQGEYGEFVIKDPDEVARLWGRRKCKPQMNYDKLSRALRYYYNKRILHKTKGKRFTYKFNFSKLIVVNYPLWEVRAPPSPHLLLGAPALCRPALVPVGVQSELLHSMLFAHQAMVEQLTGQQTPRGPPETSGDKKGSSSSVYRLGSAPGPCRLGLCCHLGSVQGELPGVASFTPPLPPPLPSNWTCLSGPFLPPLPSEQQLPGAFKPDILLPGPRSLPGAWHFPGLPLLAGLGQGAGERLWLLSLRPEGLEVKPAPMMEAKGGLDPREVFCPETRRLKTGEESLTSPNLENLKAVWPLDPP
Summary of the method: as §1

[13] = biological target: T8, ETS2 (Homo sapiens, UniProt P15036 1-469); conditions: protein: recombinant; tags: N-terminal GST; dsDNA, one strand shown
T8 sequence: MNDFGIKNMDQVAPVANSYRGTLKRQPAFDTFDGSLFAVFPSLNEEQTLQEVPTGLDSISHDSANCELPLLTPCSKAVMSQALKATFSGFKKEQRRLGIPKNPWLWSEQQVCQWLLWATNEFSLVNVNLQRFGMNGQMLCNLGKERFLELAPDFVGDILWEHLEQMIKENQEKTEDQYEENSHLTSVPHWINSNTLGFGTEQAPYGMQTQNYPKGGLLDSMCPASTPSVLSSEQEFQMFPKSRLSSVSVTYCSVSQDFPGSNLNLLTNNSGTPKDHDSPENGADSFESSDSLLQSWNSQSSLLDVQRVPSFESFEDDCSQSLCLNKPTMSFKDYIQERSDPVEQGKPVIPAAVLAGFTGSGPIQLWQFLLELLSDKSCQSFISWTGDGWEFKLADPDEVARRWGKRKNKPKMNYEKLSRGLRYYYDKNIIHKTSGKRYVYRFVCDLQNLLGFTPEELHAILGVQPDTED
Summary of the method: as §1

[14] = biological target: T9, SPDEF (Homo sapiens, UniProt O95238 1-335); conditions: protein: recombinant; tags: N-terminal GST; dsDNA, one strand shown
T9 sequence: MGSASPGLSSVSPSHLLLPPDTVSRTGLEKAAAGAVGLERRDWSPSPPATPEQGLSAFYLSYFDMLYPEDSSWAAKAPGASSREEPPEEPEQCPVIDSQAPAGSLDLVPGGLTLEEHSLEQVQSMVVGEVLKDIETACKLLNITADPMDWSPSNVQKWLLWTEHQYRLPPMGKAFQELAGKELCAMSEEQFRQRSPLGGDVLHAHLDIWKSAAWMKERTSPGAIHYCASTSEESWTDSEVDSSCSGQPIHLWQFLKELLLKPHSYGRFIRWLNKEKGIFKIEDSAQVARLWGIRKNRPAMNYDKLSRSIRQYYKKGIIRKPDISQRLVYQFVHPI
Summary of the method: as §1

[15] = biological target: T10, ETV7 (Homo sapiens, UniProt Q9Y603 1-341); conditions: protein: recombinant; tags: N-terminal GST; dsDNA, one strand shown
T10 sequence: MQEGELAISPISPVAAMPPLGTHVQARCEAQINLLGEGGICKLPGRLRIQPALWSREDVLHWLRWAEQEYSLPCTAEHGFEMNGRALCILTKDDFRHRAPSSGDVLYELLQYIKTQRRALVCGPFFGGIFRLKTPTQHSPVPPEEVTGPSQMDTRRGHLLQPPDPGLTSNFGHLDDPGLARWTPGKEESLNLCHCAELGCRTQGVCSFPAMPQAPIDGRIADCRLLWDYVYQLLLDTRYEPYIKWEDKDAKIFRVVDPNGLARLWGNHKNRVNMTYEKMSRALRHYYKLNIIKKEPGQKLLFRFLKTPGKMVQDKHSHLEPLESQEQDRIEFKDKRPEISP
Summary of the method: as §1

[16] = biological target: T11, ELF5 (Homo sapiens, UniProt Q9UKW6-2 1-255); conditions: protein: recombinant; tags: N-terminal GST; dsDNA, one strand shown
T11 sequence: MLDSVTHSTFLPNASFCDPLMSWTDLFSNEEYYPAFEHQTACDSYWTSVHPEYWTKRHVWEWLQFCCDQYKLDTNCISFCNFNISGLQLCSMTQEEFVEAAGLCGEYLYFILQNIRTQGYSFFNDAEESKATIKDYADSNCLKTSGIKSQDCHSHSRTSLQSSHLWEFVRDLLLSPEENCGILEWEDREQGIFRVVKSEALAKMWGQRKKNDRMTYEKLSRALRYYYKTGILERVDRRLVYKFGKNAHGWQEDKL
Summary of the method: as §1

[17] = biological target: T12, ETV3 (Homo sapiens, UniProt P41162-2 1-143); conditions: protein: recombinant; tags: N-terminal GST; dsDNA, one strand shown
T12 sequence: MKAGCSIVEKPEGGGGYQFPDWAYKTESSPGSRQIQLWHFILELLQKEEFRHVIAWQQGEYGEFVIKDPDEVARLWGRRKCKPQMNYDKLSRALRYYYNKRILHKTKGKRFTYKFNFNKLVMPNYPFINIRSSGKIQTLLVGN
Summary of the method: as §1

[18] = biological target: ETV6 (Homo sapiens, UniProt P41212 1-452); conditions: protein: recombinant; tags: N-terminal GST; dsDNA, one strand shown
Summary of the method: as §1

Chain of ETV6 (P41212 whole entry): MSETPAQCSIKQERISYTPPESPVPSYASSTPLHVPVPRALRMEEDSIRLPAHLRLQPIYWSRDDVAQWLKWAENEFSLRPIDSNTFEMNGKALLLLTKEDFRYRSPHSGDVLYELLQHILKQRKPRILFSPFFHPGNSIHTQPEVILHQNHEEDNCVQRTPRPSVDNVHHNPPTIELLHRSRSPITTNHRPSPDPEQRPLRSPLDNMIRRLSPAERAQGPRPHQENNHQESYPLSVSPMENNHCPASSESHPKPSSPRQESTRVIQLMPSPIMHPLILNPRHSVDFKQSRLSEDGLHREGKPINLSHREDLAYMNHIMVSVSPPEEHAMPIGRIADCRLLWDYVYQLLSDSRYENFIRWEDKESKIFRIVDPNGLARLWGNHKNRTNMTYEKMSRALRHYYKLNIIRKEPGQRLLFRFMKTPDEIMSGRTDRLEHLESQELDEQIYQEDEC
Chain of ETV5 (P41161 whole entry): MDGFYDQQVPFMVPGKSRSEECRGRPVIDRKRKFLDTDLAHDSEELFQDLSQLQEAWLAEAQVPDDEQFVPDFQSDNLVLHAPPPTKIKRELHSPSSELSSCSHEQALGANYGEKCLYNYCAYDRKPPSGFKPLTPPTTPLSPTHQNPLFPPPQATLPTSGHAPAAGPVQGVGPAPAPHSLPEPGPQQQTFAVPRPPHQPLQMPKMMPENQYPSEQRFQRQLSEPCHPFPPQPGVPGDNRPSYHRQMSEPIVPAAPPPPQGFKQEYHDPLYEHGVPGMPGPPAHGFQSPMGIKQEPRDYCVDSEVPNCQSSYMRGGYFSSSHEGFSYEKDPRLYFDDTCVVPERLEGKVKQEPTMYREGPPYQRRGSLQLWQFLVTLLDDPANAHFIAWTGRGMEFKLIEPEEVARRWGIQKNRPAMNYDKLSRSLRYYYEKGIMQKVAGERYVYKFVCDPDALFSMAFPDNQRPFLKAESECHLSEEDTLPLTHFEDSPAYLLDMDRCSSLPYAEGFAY
Chain of ELF4 (Q99607 whole entry): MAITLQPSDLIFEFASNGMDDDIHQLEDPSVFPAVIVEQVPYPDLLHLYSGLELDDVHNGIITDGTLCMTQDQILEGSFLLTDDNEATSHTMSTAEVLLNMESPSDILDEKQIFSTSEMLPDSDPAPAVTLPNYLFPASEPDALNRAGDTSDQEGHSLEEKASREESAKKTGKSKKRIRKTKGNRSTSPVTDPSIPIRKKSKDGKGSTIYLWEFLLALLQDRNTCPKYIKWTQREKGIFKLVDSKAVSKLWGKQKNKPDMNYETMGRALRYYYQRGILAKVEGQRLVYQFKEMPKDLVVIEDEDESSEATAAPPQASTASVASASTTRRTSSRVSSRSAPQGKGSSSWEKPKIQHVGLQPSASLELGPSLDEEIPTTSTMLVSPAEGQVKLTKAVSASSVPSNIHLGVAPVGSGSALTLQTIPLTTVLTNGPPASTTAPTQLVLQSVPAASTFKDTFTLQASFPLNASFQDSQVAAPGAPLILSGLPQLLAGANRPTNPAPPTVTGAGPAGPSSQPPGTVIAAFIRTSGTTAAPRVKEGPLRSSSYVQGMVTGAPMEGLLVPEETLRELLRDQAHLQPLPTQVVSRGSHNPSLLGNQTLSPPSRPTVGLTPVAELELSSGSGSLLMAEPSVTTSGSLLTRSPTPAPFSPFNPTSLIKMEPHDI
Chain of CRX (O43186 whole entry): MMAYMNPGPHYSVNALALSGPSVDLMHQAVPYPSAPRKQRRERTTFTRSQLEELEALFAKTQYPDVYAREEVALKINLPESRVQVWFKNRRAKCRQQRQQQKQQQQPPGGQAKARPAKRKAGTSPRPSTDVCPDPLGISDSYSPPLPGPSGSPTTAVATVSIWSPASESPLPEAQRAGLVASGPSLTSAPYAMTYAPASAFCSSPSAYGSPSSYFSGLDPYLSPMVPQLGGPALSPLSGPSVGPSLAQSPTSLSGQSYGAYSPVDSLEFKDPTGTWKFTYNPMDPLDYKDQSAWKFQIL
Chain of HSF1 (Q00613 whole entry): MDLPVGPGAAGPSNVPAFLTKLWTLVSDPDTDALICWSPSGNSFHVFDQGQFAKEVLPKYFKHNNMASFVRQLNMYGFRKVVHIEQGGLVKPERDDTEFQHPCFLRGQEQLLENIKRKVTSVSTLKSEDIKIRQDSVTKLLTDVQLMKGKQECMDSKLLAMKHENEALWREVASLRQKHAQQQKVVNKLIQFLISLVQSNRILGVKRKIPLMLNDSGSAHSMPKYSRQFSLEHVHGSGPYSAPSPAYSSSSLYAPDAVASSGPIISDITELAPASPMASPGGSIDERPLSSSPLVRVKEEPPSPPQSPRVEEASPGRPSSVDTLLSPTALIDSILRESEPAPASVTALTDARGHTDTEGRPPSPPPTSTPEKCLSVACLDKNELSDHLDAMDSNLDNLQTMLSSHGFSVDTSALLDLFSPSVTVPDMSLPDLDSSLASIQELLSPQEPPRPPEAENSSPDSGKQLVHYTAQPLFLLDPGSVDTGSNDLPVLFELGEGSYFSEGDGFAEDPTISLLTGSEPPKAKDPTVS
Chain of ETV1 (P50549 whole entry): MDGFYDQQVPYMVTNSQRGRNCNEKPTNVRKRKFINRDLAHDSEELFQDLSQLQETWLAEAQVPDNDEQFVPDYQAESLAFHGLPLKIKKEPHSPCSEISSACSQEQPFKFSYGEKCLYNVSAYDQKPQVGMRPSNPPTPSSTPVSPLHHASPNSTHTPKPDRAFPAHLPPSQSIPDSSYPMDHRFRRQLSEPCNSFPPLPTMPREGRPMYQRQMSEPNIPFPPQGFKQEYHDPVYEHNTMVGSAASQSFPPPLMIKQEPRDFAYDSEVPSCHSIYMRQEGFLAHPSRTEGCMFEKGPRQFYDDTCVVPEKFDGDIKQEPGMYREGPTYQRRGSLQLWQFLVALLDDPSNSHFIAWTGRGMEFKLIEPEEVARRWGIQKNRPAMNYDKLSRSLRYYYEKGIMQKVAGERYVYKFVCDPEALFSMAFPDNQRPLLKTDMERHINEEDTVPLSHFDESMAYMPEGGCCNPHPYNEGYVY

CTGTAT
binding signal [1]: 1.34 fold enrichment (6-mer frequency, TF over GST control) | binding signal [2]: 1.35 fold enrichment (6-mer frequency, TF over GST control) | binding signal [3]: 1.18 fold enrichment (6-mer frequency, TF over GST control) | binding signal [4]: 1.51 fold enrichment (6-mer frequency, TF over GST control) | binding signal [5]: 1.22 fold enrichment (6-mer frequency, TF over GST control) | binding signal [6]: 1.29 fold enrichment (6-mer frequency, TF over GST control) | binding signal [7]: 1.25 fold enrichment (6-mer frequency, TF over GST control) | binding signal [8]: 1.13 fold enrichment (6-mer frequency, TF over GST control) | binding signal [9]: 1.17 fold enrichment (6-mer frequency, TF over GST control) | binding signal [10]: 1.39 fold enrichment (6-mer frequency, TF over GST control) | binding signal [11]: 1.29 fold enrichment (6-mer frequency, TF over GST control) | binding signal [12]: 1.24 fold enrichment (6-mer frequency, TF over GST control) | binding signal [13]: 1.22 fold enrichment (6-mer frequency, TF over GST control) | binding signal [14]: 1.44 fold enrichment (6-mer frequency, TF over GST control) | binding signal [15]: 1.25 fold enrichment (6-mer frequency, TF over GST control) | binding signal [16]: 1.34 fold enrichment (6-mer frequency, TF over GST control) | binding signal [17]: 1.32 fold enrichment (6-mer frequency, TF over GST control) | binding signal [18]: 1.31 fold enrichment (6-mer frequency, TF over GST control)
